# From PubChem BioAssay AID2546 (National Center for Advancing Translational Sciences (NCATS), 2010)
# In all, about 310,000 compounds went through this assay and about 11,000 (3.5%) were called active. Entries that show only a call come without a potency. Inconclusive results (about 8%) are left out. The sample holds actives, similar compounds and a random draw of the others, so the mix is not that of the screen. Calls come from the whole dose curve; as a rule, active = well fitted inhibition curve with a large enough effect; inconclusive = small, poorly fitted or top-dose-only effect, or effect the other way; inactive = flat fitted curve, though single readings scatter.
# Test: VP16 counterscreen qHTS for inhibitors of ROR gamma transcriptional activity;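 note: Gal4-VP16 expression switched on by copper sulfate through the metallothionein promoter; nearly all actives have a fitted effect of over 50% in size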
# Conditions: Drosophila S2 Gal4-VP16 UAS-luciferase, luminescence, 20 h; series mostly up to 53.6 µM
# Potency is the fitted concentration of half-maximal effect.
Compound,Potency,"activity, negative = inhibition"
Cc1onc(-c2ccccc2)c1C(=O)NNC(=S)NC(=O)c1ccc(F)cc1,2 µM (active),
O=C(NC(=S)Nc1ccc(NC(=O)c2cccs2)cc1)c1ccc([N+](=O)[O-])cc1,inactive,
CCOc1ccc(N(CC)S(=O)(=O)c2cccc3nsnc23)cc1,inactive,
Cc1ccnc(NS(=O)(=O)c2ccc(NC(=O)c3oc4ccc(F)cc4c3C)cc2)n1,inactive,
COc1cccc(N(C(=O)c2snc(C(N)=O)c2N)C(C(=O)NCC2CCCO2)c2c[nH]c3ccccc23)c1 (centres undefined),inactive,
CCCc1ccc(OCCNC(=O)c2ccccc2Br)cc1,inactive,
CN(Cc1ccccc1)C(=O)C1CCCN(c2ncnc3c2nc2n3CCCCC2)C1 (centres undefined),inactive,
Cc1cccc(C(=O)Nc2ccc(Oc3cnccn3)cc2)c1,inactive,
O=C(NCCCN1CCOCC1)c1cc(-c2ccccc2F)no1,inactive,
CCOC(=O)C1(CCOc2ccccc2)CCN(Cc2cc(OC)c(O)cc2Cl)CC1,inactive,
O=C(N/C(=C/c1ccc(Cl)cc1)C(=O)N1CCCCC1)c1ccco1,inactive,
O=C(NC(=S)Nc1ccc(Cl)cc1Cl)C1CC1,5.62 µM (active),
COc1ccc(/C=N/NC(=O)c2cccc(C(F)(F)F)c2)cc1,,6.66% [at 10 µM] (inactive)
COc1cccc(NC(=O)N2C3CCCC2CC(NC(C)=O)C3)c1 (centres undefined),inactive,
COc1cc(NC(=O)CN2C(=O)NC(C)(c3ccc(OC(F)F)cc3)C2=O)cc(OC)c1OC (centres undefined),inactive,
CC(CC(=O)N1CCN(c2ccccc2)CC1)c1ccccc1 (centres undefined),inactive,
CC(=O)NCC(O)c1ccc([N+](=O)[O-])cc1 (centres undefined),inactive,
O=C(/C=C/c1ccc(F)cc1)NC(=S)NNC(=O)c1cccnc1,10 µM (active),
C=C(C(C)=O)C(O)c1ccc([N+](=O)[O-])cc1 (centres undefined),10 µM (active),
CCn1c2ccc(F)cc2c2nnc(SCCN3CCOCC3)nc21,inactive,
O=C(c1cc(C(F)(F)F)cc(C(F)(F)F)c1)N1CCC2(CCCN(c3ccccn3)C2)CC1,12.6 µM (active),
CCOc1ccc(NC(=O)C(C)N2C(=O)c3ccccc3C2=O)cc1 (centres undefined),inactive,
OC(COc1ccc2ccccc2c1)CN1CCOCC1 (centres undefined),inactive,
O=C(c1cc(C(=O)N2CCN(c3ccc(F)cc3)CC2)cc([N+](=O)[O-])c1)N1CCN(c2ccc(F)cc2)CC1,inactive,
Cc1cc(=O)oc2c3c(cc(OCC(=O)NCc4ccccn4)c12)OC(C)(C)CC3,inactive,
CN(C(=O)COC(=O)c1nc(Cl)ccc1Cl)C1CCS(=O)(=O)C1 (centres undefined),inactive,

Compound,Potency,"activity, negative = inhibition"
COc1ccc(/C=C2/C(=O)N(c3ccccc3)N=C2C)c(OC)c1,inactive,
CCN(CC)c1ccc(C(=O)Nn2c(C)nc3ccccc3c2=O)cc1,inactive,
O=C(O)CCCn1c(=O)c2cccn2c2ccc(F)cc21,inactive,
O=C(O)CSCC(=O)Nc1cccc(C(F)(F)F)c1,inactive,
CCn1ccnc1CN(C)C(=O)c1cc(COc2ccc(Cl)cc2OC)on1,inactive,
CCCCNC(=O)CCn1c(=S)[nH]c2cc3c(cc2c1=O)OCO3,inactive,
Cc1ccn(CC(=O)N2N=C(C(F)F)CC2(O)C(F)F)n1 (centres undefined),inactive,
O=C(/C=C/c1ccco1)NC(=S)N1CCCCC1,22.4 µM (active),
O=C(Nc1ccnc(-c2ccncc2)n1)c1cccs1,inactive,
C=CCNC(=S)N/N=C/c1ccc(OCc2ccccc2)cc1,inactive,
CC1CC(C)CN(S(=O)(=O)c2cccc3nonc23)C1 (centres undefined),inactive,
Cc1onc(C(=O)Nc2ccc3c(c2)OCO3)c1[N+](=O)[O-],inactive,
O=C(CN(Cc1ccc(Br)cc1)S(=O)(=O)c1ccccc1)NCc1ccncc1,inactive,
O=c1oc2ccccc2cc1-c1cn(-c2ccccc2)c(=S)[nH]1,1.78 µM (active),
CCOC(=O)c1c(NC(=S)Nc2ccccc2)sc2c1CCN(C)C2,inactive,
Cc1ccc(C(=O)N/C(=C\c2cn(S(=O)(=O)N(C)C)c3ccccc23)C(=O)N2CCCC2)cc1,inactive,
CCN(C(=O)CN1C(=O)/C(=C/c2ccc(F)cc2)SC1=S)C1CCS(=O)(=O)C1 (centres undefined),inactive,
CC(C)c1ccc2c([Si](C)(C)C)c3c(nc2c1)-c1cccc(=O)n1C3,inactive,
Cc1cc(C)c2nc(N(CCN(C)C)C(=O)/C=C/c3cccs3)sc2c1,inactive,
COC(=O)CNC(=O)c1ccc(OC2CCN(C(=O)C3CC3)CC2)cc1,inactive,
Cc1oc(-c2ccccc2F)nc1CS(=O)CC(=O)NCCN1CCCCC1C (centres undefined),inactive,
Cc1ccc(C(C)C)c(OCCSc2nc3ccccc3n2CC(=O)O)c1,inactive,
CCn1c2ccccc2c2cc(NC(=S)N3CCOCC3)ccc21,22.4 µM (active),
Cc1cccc(C(=O)NCCCN(C)CCCNC(=O)c2cccc(C)c2)c1,inactive,
CC(C)[C@H](NC(=O)N1CCn2c1nc1ccccc12)C(=O)NCc1ccc2c(c1)OCO2,inactive,
CCOC(=O)c1ccccc1NC(=O)CSc1nc2ccccc2c(=O)[nH]1,inactive,

Compound,Potency,"activity, negative = inhibition"
CCOc1ccccc1NC(=O)C12CC3CC(C1)CC(c1ccc(C)cc1)(C3)C2,inactive,
Cc1ccc(SC(CC(=O)c2ccc(C(C)(C)C)cc2)C(=O)O)cc1 (centres undefined),5.01 µM (active),
Cc1cc(C)cc(NC(=O)NC2CCCCCCC2)c1,inactive,
COc1cccc(C(=O)NCCSc2ccc(Br)cc2)c1,inactive,
CCC1=Nc2cc(C(=O)NCCN3CCCC3)ccc2Sc2ccc(C)cc21,inactive,
COc1ccc2[nH]c(C(=O)N/N=C/c3cc(OC)c(OC)c(OC)c3)cc2c1,inactive,
O=C(/C=C/c1ccc([N+](=O)[O-])o1)NNC(=O)c1ccc(F)cc1,4.47 µM (active),
O=C(Nc1ccc(O)cc1)c1ccc(NC(=O)c2ccco2)cc1,inactive,
O=C(Oc1cccc(C(=S)N2CCOCC2)c1)c1cccc(Cl)c1,inactive,
COc1ccc(-c2cn3cccnc3n2)cc1,inactive,
Cc1cc(-c2ccc(C)c(S(=O)(=O)NCCCN(Cc3ccccc3)C(C)C)c2)on1,inactive,
COc1ccc(C(=O)NC(=S)Nc2ccc(N3CCCC3)cc2)cc1OC,0.891 µM (active),
COc1cc2ccccc2cc1C(=O)N(CCN(C)C)c1nc2c(F)cccc2s1,inactive,
S=c1[nH]c2ccccc2c2ccccc12,17.8 µM (active),
Cc1c(CCC(=O)N[C@@H](CC(C)C)C(=O)O)c(=O)oc2c(C)c3oc4c(c3cc12)CCCC4,inactive,
O=C(COc1ccc2c3c(c(=O)oc2c1)CCCC3)NCC(O)c1ccccc1 (centres undefined),inactive,
O=C(Cc1ccccc1F)NC1CCSc2ccccc21 (centres undefined),inactive,
CC(C)=CCCC(C)CN1CCC(n2nccc2NC(=O)c2ccccc2)CC1 (centres undefined),inactive,
O=C(NNC(=S)NC(=O)c1cn(-c2ccccc2)nc1-c1ccccc1)c1ccncc1,8.91 µM (active),
Cc1nc(Cl)cc(N/N=C/c2ccccc2)n1,inactive,
CCOC(=O)N1CCN(Cc2nc(N)nc(Nc3ccc(C)cc3)n2)CC1,inactive,
Cc1cccc(C(=O)NC(=S)N(C)C2CCCCC2)c1,2.24 µM (active),
COc1ccc(COC(=O)c2ccc(Cl)c(S(=O)(=O)N3CCOCC3)c2)cc1F,inactive,
O=C(CCN1CCN(c2ccccc2)CC1)NNC(=S)Nc1ccccc1,inactive,
CCOC(=O)CN/C=C(\C#N)c1ccc(F)cc1,,-4.69% [at 10 µM] (inactive)
Cc1cccc(C(=O)NNC(=O)c2cccc([N+](=O)[O-])c2)c1,inactive,

Compound,Potency,"activity, negative = inhibition"
C/C=C/C=N/NC(=O)c1ccncc1,inactive,
Cc1cc(NC(=O)c2ccco2)c(=O)n(Cc2c(F)cccc2Cl)c1,inactive,
Cc1ccc(NC(=S)NC2CCCC2)cc1,11.2 µM (active),
C/C(=N\NC(=S)NC(C)C)c1ccc(C(C)(C)C)cc1,3.98 µM (active),
COc1ccc(C(=O)NC(=S)NNC(=O)c2c(-c3ccccc3)noc2C)cc1,5.62 µM (active),
N=c1oc2ccccc2cc1C(=O)N/N=C/c1ccccc1,inactive,
O=C(N/N=C/c1ccccc1O)C1CCCC1,0.562 µM (active),
Cc1c(NC(=O)Nc2ccccc2)cccc1[N+](=O)[O-],inactive,
Cc1cccc(OCC(=O)NCCCNC(=O)c2ccccn2)c1,inactive,
COc1ccc(Cc2nnc(NC(=O)c3ccc(OC)cc3OC)s2)cc1,inactive,
NC(=O)C(=O)N/N=C/c1ccc([N+](=O)[O-])o1,11.2 µM (active),
COc1ccc(NC(=O)c2cc(-c3cc(OC)c(OC)c(OC)c3)nc3ccccc23)c(OC)c1,inactive,
Cc1ccc(CSCC2Nc3ccc(C(=O)N4CCN(c5ccc(F)cc5)CC4)cc3NC2=O)cc1 (centres undefined),inactive,
Cn1nccc1C(=O)NC1CCCc2c1cnn2-c1ccccc1F (centres undefined),1.41 µM (active),
CN(C)S(=O)(=O)c1cccc(NC(=O)COC(=O)c2cc(=O)[nH]c(=O)[nH]2)c1,inactive,
CCOc1ccccc1OCCCNCc1ccccc1,inactive,
COc1ccc(-n2c(C)csc2=S)cc1,inactive,
CCc1ccc(-c2nn(-c3ccccc3)cc2CSC(=N)N)cc1,20 µM (active),
CC(C)c1nc2ccc(C(=O)O)cc2[nH]1,20 µM (active),
COc1cccc(-c2cccc(NC(=O)C3CCN(C4CCC4)CC3)c2)c1,inactive,
Cc1noc(C)c1/C=N/Nc1ccc2ccccc2n1,inactive,
CN(CCOc1ccc(CC2SC(=O)NC2=O)cc1)c1ccccn1 (centres undefined),inactive,
CCOc1ccc(N(CC(=O)Nc2ccccc2F)S(=O)(=O)c2c(C)[nH]c(=O)[nH]c2=O)cc1,inactive,
CN(C)CCCNC(=S)NCc1ccc(Cl)cc1,inactive,
COc1ccc(CNC(=O)CCCn2nc(C)c([N+](=O)[O-])c2C)cc1,inactive,
CN(Cc1ccccc1)C(=O)c1ccc(COc2ccccc2)cc1,inactive,
